# Sampled rows, rich in hits. Any-hit rate of the full collection: about 0.95%.
# Fluorescein autfl – compound autofluorescence in fluorescein spectral region. 59,000 tested, 0.91% active. Compound autofluorescence, 480/540 nm, fluorescein-equivalent; hits give high values. max fluorescein-equivalent concentration, M. AID 593; in the data active = max fluorescein-equivalent concentration above about 10 nM; inconclusive = between about 1.1 nM and that limit
#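 In this qHTS profile, compound fluorescence was measured with a 480 nm/540 nm filter pair following a 15-min room-temperature incubation in 100 mM Tris (pH 8.0). A six-point fluorescein series on each plate served for normalization.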
# A647 fluor – compound fluoresces in the A647 spectral region; Compound fluorescence, A647 channel (570/671 nm), Tris buffer; 59,000 tested, under 10 active; AID 592; max dye-equivalent concentration, M
#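 Tris 100 mM pH 8.0; cpd + A647 stds pin-transferred; 15 min RT; CCD imager, ex 570/em 671. Output = A647-equivalent conc. per cpd conc.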
# TexasRed autofl – compound fluoresces in the Texas Red spectral region. Compound fluorescence, Texas Red channel, 547/618 nm; hits give high values. max dye-equivalent concentration, M. 59,000 tested, 0.06% active; in the data active = max dye-equivalent concentration above about 10 nM; inconclusive = between about 1.1 nM and that limit
#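 Texas Red-region profiling: compounds in 100 mM Tris pH 8.0 were read at 547/618 nm after 15 min at room temperature. Intensities were normalized against a six-point Texas Red standard series to give dye-equivalent concentration.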
# Rhodamine autofl – compound fluoresces in the rhodamine spectral region; AID 594; 59,000 tested, 0.05% active; max dye-equivalent concentration, M; Rhodamine-region fluorescence, 547/598 nm, Tris buffer; hits give high values; in the data active = max dye-equivalent concentration above about 11 nM; inconclusive = between about 1.1 nM and that limit
#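 Intensities are converted to rhodamine-equivalent concentration using a six-point rhodamine standard on each plate. Compounds sit 15 min at room temperature in 100 mM Tris buffer, pH 8.0; read uses the 547/598 nm excitation/emission pair.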
# Resorufin autofl – resorufin region autofluorescence; Compound fluorescence, resorufin region 547/598 nm, buffer; hits give high values; max dye-equivalent concentration, M; 59,000 tested, 0.04% active
#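 Compounds in 100 mM Tris buffer, pH 8.0, incubated 15 min at room temperature, then read with 547 nm excitation and 598 nm emission filters. Fluorescence was converted to dye-equivalent concentration using an on-plate six-point resorufin standard curve.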
# A488 autofl – compound autofluorescence in A488 spectral region | compound autofluorescence, A488 spectral region, dye equivalency; Compound Type: qHTS ECL - MLSMR | max dye equivalency, M | 59,000 tested, 0.1% active | AID 591
#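 Autofluorescence read at ex 480/em 540 nm after 15 min RT in 100 mM Tris pH 8.0; compound signal normalized to A488 standard series on each plate, reported as dye-equivalent concentration at each test concentration.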
# Hits are given with their value; 0 = inactive; ? = inconclusive; ! = not active in a repeat. Unless noted, no rule for the calls is given here.
SMILES,Fluorescein autfl,A647 fluor,TexasRed autofl,Rhodamine autofl,Resorufin autofl,A488 autofl
CN(C)c1ccc(C2C=C(c3ccc(Cl)cc3OC(F)F)Nc3ncnn32)cc1 (centres undefined),1.5e-08M,0,0,0,0,0
C/C=C/COc1nc2c(c(=O)n(C)c(=O)n2C)n1C,0,0,?,0,0,0
Cc1cccn2c(=O)c3cc(C#N)c(=NC(=O)c4ccncc4)n(CCCOC(C)C)c3nc12,1.7e-08M,0,?,0,0,0
N#CCCn1c(=O)c(-c2cccs2)nc2cnc(Nc3ccccc3)nc21,?,0,0,0,0,0
Cc1cccc(C)c1NC(=O)CN1CCN(CCCC(c2ccc(F)cc2)c2ccc(F)cc2)CC1,1e-08M,0,0,0,0,0
C=CCn1c(O)c(CN2CCN(Cc3ccccc3)CC2)c(C)c(C#N)c1=O,2.1e-08M,0,0,0,0,0
N#Cc1c(/N=C/c2ccco2)sc2c1CCCCC2,0,0,0,0,0,0
CC[C@H](Cc1c(I)cc(I)c(N)c1I)C(=O)O,0,0,?,0,0,0
Cn1cccc1C(=O)N1CCC2(CC1)CN(C(=O)Nc1cccc(C#N)c1)C2,?,0,0,0,0,0
C=CCn1c(SCC(=O)Nc2c(C)cccc2C)nnc1-c1cnccn1,?,0,0,0,0,0
C[C@H]1CS(=O)(=O)CCN1/N=C\c1ccc([N+](=O)[O-])o1,0,0,0,0,0,0
CCN1C(=O)c2cccc3c(S(=O)(=O)Nc4ncccc4C)ccc1c23,?,0,0,0,0,0
Cc1cc(-c2ccco2)c(C#N)c2nc3ccccc3n12,1.58e-07M,0,0,0,0,?
CC(C)c1nnc(NC(=O)CCC(=O)NCc2ccc3c(c2)OCO3)s1,1.28e-07M,0,0,0,0,?
C[N+]1(C)CCC[C@@H](OC(=O)C(O)(c2ccccc2)c2ccccc2)C1,0,0,?,0,0,0
N#CC1=C(N)C(C#N)(C#N)C(c2cccnc2)C2CCCC=C12 (centres undefined),4.8e-08M,0,0,0,0,?
COc1ccc(-n2c(=O)c(CCc3ccccc3)nc3cnc(N4CCN(C)CC4)nc32)cc1,1.22e-08M,0,0,0,0,0
Cc1cccc(CNc2ncnc3ccc(-c4cccc(C#N)c4)cc23)c1,0,0,0,0,0,0
C=CCn1c(=S)[nH]c2ccc(Br)cc2c1=O,1.9e-08M,0,0,0,0,0
Cc1ccc(N2C(=O)[C@@H]3[C@H](C2=O)C2c4ccccc4C=CN2[C@@H]3C(=O)c2ccco2)cc1 (some centres undefined),1.1e-08M,0,?,0,0,0
N#Cc1c(N2CCCCC2)nc(N2CCCCC2)c2c1CCN(Cc1ccccc1)C2,4.8e-08M,0,0,0,0,?
CCN(CC)c1ccc2cc(C(=O)Nc3cccnc3N3CCOCC3)c(=O)oc2c1,4.04e-08M,0,0,0,0,?
COc1cc(O)c2c(O)c3c(c4c2c1[C@@]1(C4)C(C)=CCCC1(C)C)[C@H](O)[C@@]1(O)CC(=O)C(C(N)=O)=C(O)[C@]1(O)C3=O,2.1e-08M,0,0,0,0,0
CCOC(=O)C(NC(=O)Nc1ccccc1)(OCC)C(F)(F)F (centres undefined),?,0,0,0,0,0
N#Cc1ccc(NC(=O)c2cc3cc4c5c(c3oc2=N)CCCN5CCC4)cc1,2.28e-07M,0,0,0,0,1.2e-08M
SMILES,Fluorescein autfl,A647 fluor,TexasRed autofl,Rhodamine autofl,Resorufin autofl,A488 autofl
COc1cccc(NS(=O)(=O)c2ccc3[nH]cc(C(=O)NCCN4CCOCC4)c(=O)c3c2)c1,0,0,0,0,0,0
Cc1cc(C)c(S(=O)(=O)N(CC(=O)O)C2CCCCC2)c(C)c1,2.6e-08M,0,0,0,0,0
CC1(c2ccc(Cl)cc2Cl)OCC(Cn2ccnc2)O1 (centres undefined),0,0,?,0,0,0
CC(=O)c1ccc(N2C(=O)C3C(C2=O)C(C(=O)c2ccc(Cl)cc2)N2CCCC32)cc1 (centres undefined),1.3e-07M,0,0,0,0,?
O=C(COC(=O)CCc1c[nH]c(=O)[nH]1)Nc1ccccc1,1.8e-08M,0,0,0,0,0
CN=Cc1sc2ccccc2c1O,0,0,0,0,0,0
COc1ccc(CCNS(=O)(=O)c2ccc(C3CNC(=O)C3)cc2)cc1OC (centres undefined),0,0,0,0,0,0
CCOC(=O)c1ccc(N2C(=O)C3C(C2=O)C(C(=O)c2ccc(Cl)cc2)N2CCCC32)cc1 (centres undefined),5.61e-08M,0,0,0,0,?
Nc1nnnn1/N=C/C(Br)=C/c1ccccc1,0,0,0,0,0,0
O=C1c2ccccc2C(=O)N1OCc1ccccc1,?,0,0,0,0,0
CCOC(=O)Nc1cc(C)ccc1OC,0,0,?,0,0,0
O=C(CN1c2cccc3cccc(c23)S1(=O)=O)N1CCOCC1,3.73e-08M,0,0,0,0,?
CCCn1c(=NC(=O)c2ccncc2)c(C#N)cc2c(=O)n3cccc(C)c3nc21,1.2e-08M,0,0,0,0,0
C=CCNc1ccc(F)c(F)c1N1CCCCCC1=O,?,0,?,0,0,0
Cc1ccc(S(=O)(=O)NCC(=O)NC2CCCCCC2)cc1,0,0,0,0,0,0
CCn1c(SCC(=O)NCc2ccco2)nc2cccnc21,?,0,?,0,0,0
Cc1cc(C(=O)Cn2nnc3ccccc3c2=O)c(C)n1-c1c(C)n(C)n(-c2ccccc2)c1=O,?,0,0,0,0,0
COc1ccc(-c2nnn(CCc3nn[nH]n3)n2)cc1OC,0,0,0,0,0,0
C[n+]1cc2c3c(ccc2c2ccc4cc5c(cc4c21)OCO5)OCO3,2.96e-08M,0,0,?,0,?
O=C(/C=C\c1ccc(O)cc1)c1ccc(O)cc1O,3.71e-08M,0,?,0,0,?
COc1cc(/C=c2\s/c(=C(/C#N)C(=O)N3CCCC3)n(-c3ccccc3)c2=O)ccc1O,?,0,0,0,0,0
CCN(CC)c1ccc2cc(C(=O)Nc3ccccn3)c(=O)oc2c1,5.44e-07M,0,0,0,0,2.6e-08M
CCCn1c(O)c(CN2CCCCC2)c(C)c(C#N)c1=O,1.5e-08M,0,?,0,0,0
NC(=O)C1CCN(CC(=O)Nc2ccccn2)CC1,?,0,?,0,0,0
C=CCn1c(=O)/c(=C/c2ccc(Cl)cc2)s/c1=C(/C#N)c1nnc2n1CCCCC2,0,0,0,0,0,0
O=C1OCCN1/N=C\c1ccc([N+](=O)[O-])o1,3.11e-08M,0,?,0,0,0
N#Cc1c(/N=C/c2cccs2)sc2c1CCC2,?,0,0,0,0,0

# From PubChem
